# Key:
# [1] = target: T1, Inhibitor of nuclear factor kappa-B kinase subunit epsilon (Homo sapiens) (UniProt Q14164); conditions: at 1 µM;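 further: reported values are averaged percent inhibition figures against human IKKε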
# T1 sequence (whole entry): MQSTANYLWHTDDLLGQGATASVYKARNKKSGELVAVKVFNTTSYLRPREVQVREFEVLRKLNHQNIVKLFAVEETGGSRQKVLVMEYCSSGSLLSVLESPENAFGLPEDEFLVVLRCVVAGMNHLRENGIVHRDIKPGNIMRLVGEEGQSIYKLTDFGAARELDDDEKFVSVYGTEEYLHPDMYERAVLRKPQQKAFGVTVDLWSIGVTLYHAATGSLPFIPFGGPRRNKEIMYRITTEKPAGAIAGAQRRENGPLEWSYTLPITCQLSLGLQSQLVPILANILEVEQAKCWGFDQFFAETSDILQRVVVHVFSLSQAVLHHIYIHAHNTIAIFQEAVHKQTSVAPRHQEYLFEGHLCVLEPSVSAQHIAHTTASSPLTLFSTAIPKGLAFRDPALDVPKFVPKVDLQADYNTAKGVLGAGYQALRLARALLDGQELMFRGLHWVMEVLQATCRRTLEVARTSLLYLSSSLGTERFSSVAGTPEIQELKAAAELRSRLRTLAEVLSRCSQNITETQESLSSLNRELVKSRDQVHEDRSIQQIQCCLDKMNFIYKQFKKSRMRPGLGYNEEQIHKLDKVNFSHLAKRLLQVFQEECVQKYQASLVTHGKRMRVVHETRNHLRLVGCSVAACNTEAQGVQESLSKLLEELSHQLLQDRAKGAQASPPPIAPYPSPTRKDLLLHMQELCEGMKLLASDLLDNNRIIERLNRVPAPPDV
# [2] = target: T2, Serine/threonine-protein kinase Nek1 (Homo sapiens) (UniProt Q96PY6); conditions: at 0.1 µM
# T2 sequence (whole entry): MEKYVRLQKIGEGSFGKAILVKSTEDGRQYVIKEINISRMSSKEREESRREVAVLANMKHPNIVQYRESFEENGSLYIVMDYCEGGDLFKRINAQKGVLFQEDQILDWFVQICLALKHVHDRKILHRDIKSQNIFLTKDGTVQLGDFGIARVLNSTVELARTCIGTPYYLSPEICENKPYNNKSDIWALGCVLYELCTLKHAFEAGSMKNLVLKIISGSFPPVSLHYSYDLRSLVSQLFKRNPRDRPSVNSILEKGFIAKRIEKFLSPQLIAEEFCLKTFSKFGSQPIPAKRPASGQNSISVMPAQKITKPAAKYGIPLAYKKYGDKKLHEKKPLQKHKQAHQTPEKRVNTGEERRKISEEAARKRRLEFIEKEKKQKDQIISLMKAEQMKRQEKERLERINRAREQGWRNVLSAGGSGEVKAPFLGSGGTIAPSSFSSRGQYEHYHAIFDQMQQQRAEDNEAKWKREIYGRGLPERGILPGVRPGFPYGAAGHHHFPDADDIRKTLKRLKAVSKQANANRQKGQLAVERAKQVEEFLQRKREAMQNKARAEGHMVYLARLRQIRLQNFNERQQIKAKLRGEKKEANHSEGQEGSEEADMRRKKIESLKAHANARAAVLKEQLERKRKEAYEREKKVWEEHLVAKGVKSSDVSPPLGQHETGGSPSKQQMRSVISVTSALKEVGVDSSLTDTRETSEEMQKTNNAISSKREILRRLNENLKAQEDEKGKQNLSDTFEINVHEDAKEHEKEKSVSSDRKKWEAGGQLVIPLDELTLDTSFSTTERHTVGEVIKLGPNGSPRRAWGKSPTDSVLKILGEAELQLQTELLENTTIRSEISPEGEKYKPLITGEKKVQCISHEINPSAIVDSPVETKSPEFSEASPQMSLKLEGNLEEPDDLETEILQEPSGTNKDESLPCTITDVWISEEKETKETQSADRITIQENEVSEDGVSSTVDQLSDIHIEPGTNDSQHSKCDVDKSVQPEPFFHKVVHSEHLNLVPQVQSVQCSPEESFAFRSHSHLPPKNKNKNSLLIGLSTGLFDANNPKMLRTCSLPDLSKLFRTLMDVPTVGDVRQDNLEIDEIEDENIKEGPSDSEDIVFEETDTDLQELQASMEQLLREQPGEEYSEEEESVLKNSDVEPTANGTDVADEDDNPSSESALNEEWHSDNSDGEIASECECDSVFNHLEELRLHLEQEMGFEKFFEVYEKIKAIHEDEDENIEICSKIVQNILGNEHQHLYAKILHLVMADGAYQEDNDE
# [3] = target: T2, Serine/threonine-protein kinase Nek1 (Homo sapiens); conditions: at 1 µM
# [4] = target: T3, Serine/threonine-protein kinase Nek2 (Homo sapiens) (UniProt P51955); conditions: at 0.1 µM
# T3 sequence (whole entry): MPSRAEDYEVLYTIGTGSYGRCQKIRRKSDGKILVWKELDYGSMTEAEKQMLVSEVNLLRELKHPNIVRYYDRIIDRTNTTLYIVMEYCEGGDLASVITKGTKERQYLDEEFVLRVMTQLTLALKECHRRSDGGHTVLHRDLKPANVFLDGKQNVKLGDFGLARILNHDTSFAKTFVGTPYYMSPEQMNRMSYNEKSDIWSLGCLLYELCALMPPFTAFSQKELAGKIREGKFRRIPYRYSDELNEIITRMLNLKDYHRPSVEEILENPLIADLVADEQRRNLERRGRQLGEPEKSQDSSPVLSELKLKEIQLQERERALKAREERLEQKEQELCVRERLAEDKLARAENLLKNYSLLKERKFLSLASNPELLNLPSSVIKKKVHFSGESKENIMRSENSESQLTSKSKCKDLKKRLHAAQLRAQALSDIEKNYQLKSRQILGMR
# [5] = target: T3, Serine/threonine-protein kinase Nek2 (Homo sapiens); conditions: at 1 µM
# [6] = target: Serine/threonine-protein kinase Nek6 (Homo sapiens) (UniProt Q9HC98); conditions: at 0.1 µM
# [7] = target: Serine/threonine-protein kinase Nek6 (Homo sapiens) (UniProt Q9HC98); conditions: at 1 µM
# [8] = target: Serine/threonine-protein kinase Nek7 (Homo sapiens) (UniProt Q8TDX7); conditions: at 0.1 µM
# [9] = target: Serine/threonine-protein kinase Nek7 (Homo sapiens) (UniProt Q8TDX7); conditions: at 1 µM
# [10] = target: T4, Serine/threonine-protein kinase Nek9 (Homo sapiens) (UniProt Q8TD19); conditions: at 0.1 µM
# T4 sequence (whole entry): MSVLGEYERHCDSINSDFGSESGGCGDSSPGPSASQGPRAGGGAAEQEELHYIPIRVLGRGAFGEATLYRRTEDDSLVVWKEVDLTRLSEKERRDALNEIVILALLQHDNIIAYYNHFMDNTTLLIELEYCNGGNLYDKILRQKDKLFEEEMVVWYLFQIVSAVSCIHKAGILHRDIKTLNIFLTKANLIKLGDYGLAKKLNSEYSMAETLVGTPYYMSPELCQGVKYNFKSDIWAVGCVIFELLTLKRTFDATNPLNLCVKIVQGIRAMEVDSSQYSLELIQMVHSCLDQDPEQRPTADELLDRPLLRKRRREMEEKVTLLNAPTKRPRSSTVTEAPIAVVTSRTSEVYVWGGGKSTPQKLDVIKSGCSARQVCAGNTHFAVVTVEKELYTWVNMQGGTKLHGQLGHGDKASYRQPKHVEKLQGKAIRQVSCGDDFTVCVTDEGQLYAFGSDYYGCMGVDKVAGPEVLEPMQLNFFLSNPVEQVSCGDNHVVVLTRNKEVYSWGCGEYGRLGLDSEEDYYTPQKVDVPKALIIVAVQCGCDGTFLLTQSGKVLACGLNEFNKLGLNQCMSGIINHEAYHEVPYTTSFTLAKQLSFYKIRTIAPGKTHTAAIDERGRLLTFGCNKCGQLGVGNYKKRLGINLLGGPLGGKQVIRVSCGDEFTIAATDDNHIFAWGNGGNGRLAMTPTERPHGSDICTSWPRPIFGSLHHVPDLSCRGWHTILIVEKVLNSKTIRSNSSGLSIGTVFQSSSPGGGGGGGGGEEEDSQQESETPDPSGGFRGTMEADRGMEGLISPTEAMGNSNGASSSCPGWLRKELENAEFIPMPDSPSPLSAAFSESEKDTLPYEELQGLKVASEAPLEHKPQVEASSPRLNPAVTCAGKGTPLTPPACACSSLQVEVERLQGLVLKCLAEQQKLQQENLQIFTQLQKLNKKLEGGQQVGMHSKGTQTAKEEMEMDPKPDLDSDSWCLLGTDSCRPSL
# [11] = target: T4, Serine/threonine-protein kinase Nek9 (Homo sapiens); conditions: at 1 µM
# [12] = target: Serine/threonine-protein kinase PLK1 (Homo sapiens) (UniProt P53350); conditions: at 0.1 µM
# [13] = target: Serine/threonine-protein kinase PLK1 (Homo sapiens) (UniProt P53350); conditions: at 1 µM
# [14] = target: T5, Dual specificity protein kinase TTK (Homo sapiens) (UniProt P33981); conditions: at 0.1 µM
# T5 sequence (whole entry): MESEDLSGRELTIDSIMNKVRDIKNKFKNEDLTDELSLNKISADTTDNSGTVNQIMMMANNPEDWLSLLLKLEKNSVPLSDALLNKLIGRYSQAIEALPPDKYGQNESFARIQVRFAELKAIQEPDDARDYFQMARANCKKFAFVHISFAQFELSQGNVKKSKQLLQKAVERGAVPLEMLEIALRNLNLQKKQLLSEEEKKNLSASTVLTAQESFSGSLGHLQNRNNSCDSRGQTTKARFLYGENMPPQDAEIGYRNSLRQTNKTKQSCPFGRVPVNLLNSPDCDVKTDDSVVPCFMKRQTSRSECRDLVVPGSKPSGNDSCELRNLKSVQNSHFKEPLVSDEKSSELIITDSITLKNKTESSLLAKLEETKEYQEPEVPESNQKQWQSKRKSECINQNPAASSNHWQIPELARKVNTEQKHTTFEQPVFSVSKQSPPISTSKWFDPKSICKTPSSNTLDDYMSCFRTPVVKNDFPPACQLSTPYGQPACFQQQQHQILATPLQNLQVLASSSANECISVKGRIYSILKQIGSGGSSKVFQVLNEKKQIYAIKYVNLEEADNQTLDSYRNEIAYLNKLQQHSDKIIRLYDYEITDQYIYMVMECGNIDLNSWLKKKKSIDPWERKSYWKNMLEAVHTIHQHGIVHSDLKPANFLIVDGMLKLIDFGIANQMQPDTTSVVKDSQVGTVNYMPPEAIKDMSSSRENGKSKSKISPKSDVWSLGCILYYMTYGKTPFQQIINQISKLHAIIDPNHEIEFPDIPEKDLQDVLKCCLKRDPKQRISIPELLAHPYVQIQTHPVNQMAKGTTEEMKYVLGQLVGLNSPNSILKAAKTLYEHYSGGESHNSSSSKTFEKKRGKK
# [15] = system: T6, Receptor-type tyrosine-protein kinase FLT3 (Homo sapiens), P36888 [D835Y]; conditions: at 1 µM
# T6 sequence (whole entry): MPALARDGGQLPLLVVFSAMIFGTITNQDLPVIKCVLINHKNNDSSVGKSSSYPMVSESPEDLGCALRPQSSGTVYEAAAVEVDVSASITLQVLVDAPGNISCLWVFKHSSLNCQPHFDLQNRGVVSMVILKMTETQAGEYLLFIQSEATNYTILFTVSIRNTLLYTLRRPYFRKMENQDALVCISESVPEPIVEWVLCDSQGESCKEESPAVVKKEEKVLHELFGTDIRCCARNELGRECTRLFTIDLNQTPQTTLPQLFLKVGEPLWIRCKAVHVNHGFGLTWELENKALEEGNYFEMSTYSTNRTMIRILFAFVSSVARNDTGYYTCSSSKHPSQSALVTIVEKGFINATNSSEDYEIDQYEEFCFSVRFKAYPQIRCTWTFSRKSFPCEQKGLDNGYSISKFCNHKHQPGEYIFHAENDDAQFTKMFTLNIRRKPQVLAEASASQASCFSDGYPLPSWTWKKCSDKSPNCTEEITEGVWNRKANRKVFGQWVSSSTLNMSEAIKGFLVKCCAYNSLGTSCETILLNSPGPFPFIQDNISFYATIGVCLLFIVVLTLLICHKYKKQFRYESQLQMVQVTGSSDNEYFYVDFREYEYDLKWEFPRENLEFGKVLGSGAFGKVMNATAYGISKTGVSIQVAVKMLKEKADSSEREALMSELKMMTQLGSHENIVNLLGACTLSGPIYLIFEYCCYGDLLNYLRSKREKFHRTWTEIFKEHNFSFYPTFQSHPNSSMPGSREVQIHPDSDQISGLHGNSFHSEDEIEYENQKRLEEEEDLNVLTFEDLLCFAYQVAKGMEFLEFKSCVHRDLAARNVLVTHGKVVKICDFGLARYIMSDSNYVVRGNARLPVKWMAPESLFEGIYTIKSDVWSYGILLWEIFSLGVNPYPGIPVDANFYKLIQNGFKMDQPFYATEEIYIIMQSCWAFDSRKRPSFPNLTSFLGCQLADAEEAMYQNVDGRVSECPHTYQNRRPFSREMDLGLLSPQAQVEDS
# [16] = target: Vascular endothelial growth factor receptor 3 (Homo sapiens) (UniProt P35916); conditions: at 0.1 µM
# [17] = target: Vascular endothelial growth factor receptor 3 (Homo sapiens) (UniProt P35916); conditions: at 1 µM
# [18] = target: Macrophage colony-stimulating factor 1 receptor (Homo sapiens) (UniProt P07333); conditions: at 0.1 µM
# [19] = target: Macrophage colony-stimulating factor 1 receptor (Homo sapiens) (UniProt P07333); conditions: at 1 µM
# [20] = target: Tyrosine-protein kinase Fyn (Homo sapiens) (UniProt P06241); conditions: at 0.1 µM
# Sequence of Tyrosine-protein kinase Fyn (Homo sapiens) (P06241 2-537 limits assumed): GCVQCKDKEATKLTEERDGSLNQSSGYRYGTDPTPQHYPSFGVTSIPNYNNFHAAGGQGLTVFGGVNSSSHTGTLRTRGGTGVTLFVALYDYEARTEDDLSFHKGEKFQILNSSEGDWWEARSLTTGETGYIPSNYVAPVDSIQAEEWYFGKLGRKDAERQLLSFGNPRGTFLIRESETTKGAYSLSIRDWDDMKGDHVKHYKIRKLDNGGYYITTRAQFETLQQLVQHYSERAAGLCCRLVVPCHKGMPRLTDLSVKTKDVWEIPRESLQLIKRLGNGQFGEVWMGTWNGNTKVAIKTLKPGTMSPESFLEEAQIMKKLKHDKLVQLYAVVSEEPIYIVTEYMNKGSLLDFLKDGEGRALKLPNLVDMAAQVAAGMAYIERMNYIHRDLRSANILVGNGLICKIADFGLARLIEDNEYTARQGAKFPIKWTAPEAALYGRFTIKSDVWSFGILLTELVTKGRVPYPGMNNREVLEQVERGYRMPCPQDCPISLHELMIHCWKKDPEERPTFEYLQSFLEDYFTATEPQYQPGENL
# Sequence of Serine/threonine-protein kinase Nek7 (Homo sapiens) (Q8TDX7 whole entry, looked up): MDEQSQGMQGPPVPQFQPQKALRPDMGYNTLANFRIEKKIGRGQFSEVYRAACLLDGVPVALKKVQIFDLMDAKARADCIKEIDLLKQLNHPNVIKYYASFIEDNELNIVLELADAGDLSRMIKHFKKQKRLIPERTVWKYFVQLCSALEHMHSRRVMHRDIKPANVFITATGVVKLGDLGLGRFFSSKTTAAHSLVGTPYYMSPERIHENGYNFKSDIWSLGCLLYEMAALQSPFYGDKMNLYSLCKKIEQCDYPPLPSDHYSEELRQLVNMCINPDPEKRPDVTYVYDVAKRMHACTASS
# Sequence of Macrophage colony-stimulating factor 1 receptor (Homo sapiens) (P07333 whole entry): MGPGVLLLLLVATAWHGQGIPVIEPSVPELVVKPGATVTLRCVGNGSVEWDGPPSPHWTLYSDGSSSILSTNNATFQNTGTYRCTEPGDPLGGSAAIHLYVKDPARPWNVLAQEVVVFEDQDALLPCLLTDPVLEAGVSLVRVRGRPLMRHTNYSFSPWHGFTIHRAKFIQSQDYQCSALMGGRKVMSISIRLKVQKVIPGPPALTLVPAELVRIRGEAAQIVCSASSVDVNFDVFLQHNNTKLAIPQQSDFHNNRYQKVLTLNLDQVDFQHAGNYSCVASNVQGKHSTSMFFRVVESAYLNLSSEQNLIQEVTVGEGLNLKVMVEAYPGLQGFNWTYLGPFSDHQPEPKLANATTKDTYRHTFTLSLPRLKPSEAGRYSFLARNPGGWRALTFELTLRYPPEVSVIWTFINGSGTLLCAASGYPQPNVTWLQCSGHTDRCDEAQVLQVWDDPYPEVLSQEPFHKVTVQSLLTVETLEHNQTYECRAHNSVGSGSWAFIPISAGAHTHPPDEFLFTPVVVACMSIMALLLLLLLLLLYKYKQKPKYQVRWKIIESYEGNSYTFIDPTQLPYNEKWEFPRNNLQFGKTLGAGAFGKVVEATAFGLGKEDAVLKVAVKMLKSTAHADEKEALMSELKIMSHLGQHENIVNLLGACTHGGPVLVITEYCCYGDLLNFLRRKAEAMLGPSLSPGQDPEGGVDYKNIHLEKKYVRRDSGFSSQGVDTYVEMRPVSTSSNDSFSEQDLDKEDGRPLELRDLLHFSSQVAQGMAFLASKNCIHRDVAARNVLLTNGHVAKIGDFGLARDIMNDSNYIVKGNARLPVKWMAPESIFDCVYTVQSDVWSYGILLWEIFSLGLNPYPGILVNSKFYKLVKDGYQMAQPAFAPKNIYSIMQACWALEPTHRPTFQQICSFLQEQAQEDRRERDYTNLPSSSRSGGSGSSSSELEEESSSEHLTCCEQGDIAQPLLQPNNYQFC
# Sequence of Vascular endothelial growth factor receptor 3 (Homo sapiens) (P35916 whole entry): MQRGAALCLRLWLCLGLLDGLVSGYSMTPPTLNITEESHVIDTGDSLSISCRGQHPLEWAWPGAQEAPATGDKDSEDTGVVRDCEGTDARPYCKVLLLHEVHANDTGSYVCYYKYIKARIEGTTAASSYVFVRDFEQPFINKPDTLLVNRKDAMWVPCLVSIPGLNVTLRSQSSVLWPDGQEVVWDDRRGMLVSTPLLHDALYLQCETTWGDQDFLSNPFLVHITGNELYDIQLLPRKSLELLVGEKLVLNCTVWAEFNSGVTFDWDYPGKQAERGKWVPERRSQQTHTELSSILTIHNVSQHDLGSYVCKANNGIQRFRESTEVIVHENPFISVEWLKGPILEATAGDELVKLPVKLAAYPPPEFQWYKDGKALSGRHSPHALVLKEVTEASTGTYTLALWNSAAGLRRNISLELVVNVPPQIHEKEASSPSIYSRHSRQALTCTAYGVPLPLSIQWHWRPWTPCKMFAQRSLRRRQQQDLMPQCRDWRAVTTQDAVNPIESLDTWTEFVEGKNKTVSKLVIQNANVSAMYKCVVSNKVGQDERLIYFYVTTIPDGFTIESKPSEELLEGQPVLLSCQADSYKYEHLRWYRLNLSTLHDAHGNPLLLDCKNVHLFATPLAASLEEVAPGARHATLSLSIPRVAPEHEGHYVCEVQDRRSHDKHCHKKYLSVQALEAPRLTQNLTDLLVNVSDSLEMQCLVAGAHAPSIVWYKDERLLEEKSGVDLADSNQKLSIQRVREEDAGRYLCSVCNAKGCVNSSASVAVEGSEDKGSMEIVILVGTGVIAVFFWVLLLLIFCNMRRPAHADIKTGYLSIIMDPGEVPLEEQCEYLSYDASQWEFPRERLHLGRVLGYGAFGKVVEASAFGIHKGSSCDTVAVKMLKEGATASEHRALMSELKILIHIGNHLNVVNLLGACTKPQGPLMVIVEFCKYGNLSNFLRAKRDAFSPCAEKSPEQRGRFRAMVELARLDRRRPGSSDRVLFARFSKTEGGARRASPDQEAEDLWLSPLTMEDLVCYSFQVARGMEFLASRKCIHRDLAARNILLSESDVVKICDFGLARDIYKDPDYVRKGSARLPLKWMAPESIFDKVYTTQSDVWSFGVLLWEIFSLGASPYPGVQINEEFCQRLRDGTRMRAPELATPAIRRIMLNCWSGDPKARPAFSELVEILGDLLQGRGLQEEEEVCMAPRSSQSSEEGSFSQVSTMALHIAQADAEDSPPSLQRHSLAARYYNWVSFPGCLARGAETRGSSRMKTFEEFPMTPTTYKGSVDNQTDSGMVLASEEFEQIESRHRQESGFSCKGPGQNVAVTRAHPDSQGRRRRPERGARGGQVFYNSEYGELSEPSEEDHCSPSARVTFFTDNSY
# Sequence of Serine/threonine-protein kinase PLK1 (Homo sapiens) (P53350 whole entry): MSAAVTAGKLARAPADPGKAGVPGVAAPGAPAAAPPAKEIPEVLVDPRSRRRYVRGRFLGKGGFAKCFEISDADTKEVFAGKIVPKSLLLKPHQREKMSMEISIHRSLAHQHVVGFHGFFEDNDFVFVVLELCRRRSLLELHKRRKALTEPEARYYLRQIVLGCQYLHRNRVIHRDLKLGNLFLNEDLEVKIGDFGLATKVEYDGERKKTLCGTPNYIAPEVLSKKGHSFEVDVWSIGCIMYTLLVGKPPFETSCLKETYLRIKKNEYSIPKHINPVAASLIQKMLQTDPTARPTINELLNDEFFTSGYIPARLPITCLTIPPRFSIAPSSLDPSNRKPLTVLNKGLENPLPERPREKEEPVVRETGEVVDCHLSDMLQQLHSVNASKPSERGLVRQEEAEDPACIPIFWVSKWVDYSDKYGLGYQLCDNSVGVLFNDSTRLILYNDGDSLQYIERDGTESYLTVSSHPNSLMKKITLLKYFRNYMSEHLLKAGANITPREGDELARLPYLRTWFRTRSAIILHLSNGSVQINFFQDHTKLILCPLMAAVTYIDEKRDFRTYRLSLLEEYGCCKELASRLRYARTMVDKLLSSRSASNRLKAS
# Sequence of Serine/threonine-protein kinase Nek6 (Homo sapiens) (Q9HC98 whole entry): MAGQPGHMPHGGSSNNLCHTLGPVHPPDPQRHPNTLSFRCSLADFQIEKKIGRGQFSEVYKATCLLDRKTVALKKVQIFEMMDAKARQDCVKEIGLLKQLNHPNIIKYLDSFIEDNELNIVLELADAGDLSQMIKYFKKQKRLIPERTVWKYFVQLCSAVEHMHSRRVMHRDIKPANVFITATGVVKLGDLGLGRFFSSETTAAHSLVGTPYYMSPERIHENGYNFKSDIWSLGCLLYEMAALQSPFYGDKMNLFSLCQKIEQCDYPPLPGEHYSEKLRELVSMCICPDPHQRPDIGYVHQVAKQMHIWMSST
smiles,measurement,setting,value
COc1cccc(-n2ncc3c(N/N=C/c4ccc(F)cc4)ncnc32)c1,inhibition,[1],8.08%
same,inhibition,[2],2.09%
same,inhibition,[3],4.05%
same,inhibition,[4],3.93%
same,inhibition,[5],2.32%
same,inhibition,[6],2.71%
same,inhibition,[7],3.01%
same,inhibition,[8],1.25%
same,inhibition,[9],3.29%
same,inhibition,[10],1.55%
same,inhibition,[11],6.76%
same,inhibition,[12],1.91%
same,inhibition,[13],4.22%
same,inhibition,[14],7.93%
same,inhibition,[15],12.3%
same,inhibition,[16],7.04%
same,inhibition,[17],6.84%
same,inhibition,[18],6.04%
same,inhibition,[19],5.69%
same,inhibition,[20],8.43%

# — ChEMBL document CHEMBL1961873, “Compounds: GSK PKIS; Assays: Nanosyn kinase panel” (2012)
